ClpP mod: qHTS Assay for Activators of ClpP; ATP-dependent Clp protease proteolytic subunit (Bacillus subtilis (strain 168)), P80244; purified B. subtilis ClpP, FRET peptide cleavage, 20 min; Potency, µM (top dose mostly 57.5 µM); 340,000 tested, 1.9% active; active = well fitted falling curve with a large enough effect; inconclusive = small, poorly fitted or top-dose-only effect; inactive = no such curve, though single readings can be large or run the other way; also: the source files actives as falling curves though it sought activators and does not explain the sign; nearly all actives have a fitted effect of over 65% in size
Target sequence (P80244 whole entry, looked up): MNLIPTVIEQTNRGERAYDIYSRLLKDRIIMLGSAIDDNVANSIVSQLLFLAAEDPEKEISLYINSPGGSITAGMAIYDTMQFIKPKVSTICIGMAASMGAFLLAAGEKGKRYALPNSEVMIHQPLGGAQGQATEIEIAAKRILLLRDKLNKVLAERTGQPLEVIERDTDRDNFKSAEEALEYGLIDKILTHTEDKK
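FRET quenching reversal measured ClpP activation: 10 microg/mL B. subtilis ClpP at pH 8 with the FRET-FV decapeptide, read at 430 nm after 320 nm excitation. The 20-min minus 0-min signal was scaled between DMSO/no-enzyme wells and ADEP (5.8 microM final).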
TDP1 cell CPT: growth inhibition of DT40 Tdp1-/-;hTDP1 cells with camptothecin (screen for TDP1 inhibitors) | chicken DT40 Tdp1-/-;hTDP1 cells + 20 nM CPT, ATP luminescence, 48 h | Potency, µM (series often up to 46.2 µM), actives largely listed as inhibitors | 420,000 tested, 12% active | AID 686979; also: nearly all actives have a fitted effect of over 55% in size
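Chicken DT40 Tdp1-/- cells stably complemented with human TDP1 were seeded at 400 cells/well in medium containing 20 nM camptothecin, exposed to pin-transferred compounds, and grown at 37 °C for at least 48 hr. Viability was read as ATP luminescence.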
TDP1 cell noCPT: qHTS for Inhibitors of human tyrosyl-DNA phosphodiesterase 1 (TDP1): qHTS in cells in absence of CPT | DT40 Tdp1-/- hTDP1 cells, no CPT, ATP luminescence, 48 h | Potency, µM (series often up to 46.2 µM), actives largely listed as inhibitors | 420,000 tested, 15% active; also: nearly all actives have a fitted effect of over 55% in size
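DT40 Tdp1-/-;hTDP1 cells, no CPT (DMSO vehicle only), 400 cells/well; compounds pin-transferred; ≥48 hr, 37 °C; CellTiter-Glo 30 min RT dark, luminescence read.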
DRD3 agonist: D3 dopamine receptor (human) agonism; P35462; D3R DiscoveRx beta-arrestin cells, luminescence, 90 min; max activation, %; 410,000 tested, 0.58% active; AID 652048; in the data active = max activation above about 30%
Target sequence (P35462 whole entry, looked up): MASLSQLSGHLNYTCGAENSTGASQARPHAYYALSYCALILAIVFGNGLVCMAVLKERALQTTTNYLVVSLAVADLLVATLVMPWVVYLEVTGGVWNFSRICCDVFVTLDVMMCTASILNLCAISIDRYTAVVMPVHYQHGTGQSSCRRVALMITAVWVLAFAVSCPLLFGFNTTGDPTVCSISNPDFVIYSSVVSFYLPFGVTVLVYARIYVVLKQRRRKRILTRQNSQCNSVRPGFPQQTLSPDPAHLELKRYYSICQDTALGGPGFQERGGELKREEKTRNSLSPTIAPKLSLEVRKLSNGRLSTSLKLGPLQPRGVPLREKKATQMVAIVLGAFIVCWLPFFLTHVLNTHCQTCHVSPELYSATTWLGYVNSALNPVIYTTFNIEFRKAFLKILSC
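Agonist-mode cell screen: cells plated at 1500/well and incubated overnight at 37 °C, then exposed to library compounds for 90 min at 37 °C. Detection reagent was added for 30–60 min at room temperature, and luminescence was read.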
IL1B secr inh: inhibitors of inflammasome signaling (IL-1 beta secretion) | THP-1 LPS/ATP IL-1B secretion, AlphaLISA, 16 h; active compounds read low | activity change, % at 57.5 µM | 360,000 tested, 4.7% active | AID 743279; in the data active = activity change below about -50%; inconclusive = mostly about -30% to -49%
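THP-1 cells pretreated 1 hr with compounds (up to 57.5 uM final), then stimulated with LPS (250 ng/mL final) plus ATP (1.25 mM final); secreted IL-1B measured by AlphaLISA after 16 hr, decreased signal indicating inhibition.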
D3 antag: D3 dopamine receptor (human) antagonism. D3R cells, DiscoveRx beta-arrestin luminescence, antagonist mode; active compounds read low. max response, negative = inhibition, %. 360,000 tested, 2.5% active. AID 652054; in the data active = max response below about -50%; inconclusive = no clear call, values can overlap the other calls
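Cells expressing the human receptor were seeded at 1500 cells/well, incubated overnight at 37 degrees C in 5% CO2, then exposed to library compounds with dopamine controls for 90 minutes at 37 degrees C before luminescent detection.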
Large screens that a line does not name were inactive. Hits are enriched below; roughly 21% of the tested compounds scored in any of these assays. Unless noted, calls follow the shape of the dose curve; as a rule, active = well fitted inhibition curve with a large enough effect; inconclusive = small, poorly fitted or top-dose-only effect; inactive = flat fitted curve, though single readings scatter.

O=C(NCc1nnnn1-c1ccc(F)c(F)c1)c1ccc2ccccc2c1	TDP1 cell noCPT inconclusive, IL1B secr inh inconclusive (no result: ClpP mod)
COc1ccc(-c2ccc(CCC(=O)O)n2CC(C)C)cc1	ClpP mod 31.6µM, TDP1 cell CPT inconclusive, TDP1 cell noCPT 20.6µM
CCCCOc1ccc(C(=O)NCc2nnnn2-c2ccc(C)c(C)c2)cc1	TDP1 cell CPT 16µM, TDP1 cell noCPT inconclusive (no result: IL1B secr inh, D3 antag)
Cc1ccc2c(c1)C(=O)C(=O)N2Cc1ccc(OC(C)C)cc1	TDP1 cell CPT 0.0073µM, TDP1 cell noCPT 0.058µM (no result: IL1B secr inh, D3 antag)
COc1ccc(-c2cc(C(F)(F)F)n3nc(C(N)=O)cc3n2)cc1	none
CCc1cc(=O)[nH]c(SCc2ccc(C)cc2)n1	none (no result: ClpP mod)
CN(C)c1ccc(-c2nn3c(C4CCCCC4)nnc3s2)cc1	TDP1 cell CPT 16µM, TDP1 cell noCPT 23µM
CCc1cc(-c2nnn(CCC3COCCO3)c2CC)ccc1-c1cn(CCc2c[nH]c3ccccc23)nn1 (stereo not given)	TDP1 cell CPT 16µM, TDP1 cell noCPT 12µM
CCOC(=O)COc1ccc2c3c(c(=O)oc2c1C)CCC3	ClpP mod 12.6µM, TDP1 cell noCPT inconclusive
S=c1[nH]nc(-c2ccc(Br)cc2)n1-c1ccc2c(c1)OCCO2	TDP1 cell CPT inconclusive, TDP1 cell noCPT 18µM
Cc1nnc(C)n1/N=C/c1ccc(O)cc1	none
C=CCn1c(CCC(=O)O)ccc1-c1ccc(OC)cc1	ClpP mod inconclusive
COc1ccc(CCNC(=O)C2CCCN(S(=O)(=O)c3ccc(F)cc3)C2)cc1 (stereo not given)	TDP1 cell CPT inconclusive, TDP1 cell noCPT 16µM
O=C1C(=NO)CCc2ccccc21	TDP1 cell CPT 20.6µM, TDP1 cell noCPT 20.6µM, IL1B secr inh -77.9
COc1ccc(C(=O)NCc2ccccc2)cc1Br	none
CC(=NNC(=O)c1ccc(NS(=O)(=O)c2cccs2)cc1)c1ccc(OCC(N)=O)cc1	none
Cc1nnc(SCc2nc(-c3ccc(Cl)cc3)no2)n1-c1ccc(F)cc1	TDP1 cell CPT inconclusive, TDP1 cell noCPT 26µM (no result: IL1B secr inh, D3 antag)
O=C(COc1ccccc1)NCC(=O)N1CCCC1	none (no result: ClpP mod)
CN(C)S(=O)(=O)c1ccc2c(c1)C(=NO)c1cc(S(=O)(=O)N(C)C)ccc1-2	TDP1 cell CPT inconclusive, TDP1 cell noCPT 8.2µM (no result: ClpP mod)
COc1cc(C(=O)NC(=S)N2CCN(C)CC2)cc(OC)c1OC	none (no result: ClpP mod)
Cc1nc2ccccc2c2oc(C(=O)NCCN3CCCCC3C)cc12 (stereo not given)	TDP1 cell CPT inconclusive, TDP1 cell noCPT 16µM
CCOc1ccc(CCNC(c2cccc(Cl)c2)c2nnc(-c3ccccc3)o2)cc1OCC (stereo not given)	TDP1 cell CPT 16.4µM, TDP1 cell noCPT 25.9µM (no result: IL1B secr inh, D3 antag)
O=C(CCN1CCCO1)N1CCCC(Nc2cccc(F)c2)C1 (stereo not given)	none
CN(CC(=O)Nc1cc(S(=O)(=O)N2CCCC2)ccc1Cl)Cc1nc2ccccc2c(=O)[nH]1	TDP1 cell CPT inconclusive, TDP1 cell noCPT 20.6µM
Cc1ccc(Nc2nnc(-c3ccc(C)c(S(N)(=O)=O)c3)c3ccccc23)cc1	none (no result: TDP1 cell CPT, TDP1 cell noCPT, IL1B secr inh, D3 antag)
COC(=O)CNc1nc(-c2ccncc2)nc2ccccc12	TDP1 cell noCPT inconclusive
O=C(CSc1nc2ccccc2c2nc(-c3ccccc3)nn12)Nc1ccc(Br)cc1	none (no result: IL1B secr inh, D3 antag)
COCCN1C(=O)c2ccccc2C1c1nnnn1-c1ccc2c(c1)OCCO2 (stereo not given)	none
Cc1cc(C)cc(NC(=O)CSc2nnc(-c3ccc(S(=O)(=O)N4CCCC4)cc3)o2)c1	none
O=C(Nc1ccc(Cl)cc1)c1csc([C@@H]2C[C@H](O)[C@@H](CO)O2)n1	TDP1 cell CPT inconclusive
Cc1ccc(N(CC(=O)NC2CCCCC2)C(=O)CCC(=O)Nc2nccs2)cc1	none
CCOc1ccc2nc3cc(N)ccc3c(N)c2c1	TDP1 cell CPT inconclusive, TDP1 cell noCPT 18.4µM (no result: ClpP mod, IL1B secr inh, D3 antag)
Oc1ccc(Br)cc1-c1ccnn1-c1ccccc1	TDP1 cell CPT 20.6µM, TDP1 cell noCPT 10.3µM
COc1ccc(NC(=S)N2CCC(C(=O)c3ccc(C)cc3)CC2)c(OC)c1	TDP1 cell CPT 13µM, TDP1 cell noCPT 9.2µM
O=[N+]([O-])c1ccccc1-c1ccc(/C=N/n2cnnc2)o1	none
CC1CCCN(Cc2nc3c(c(=O)n(C)c(=O)n3C)n2Cc2ccc(Cl)cc2Cl)C1 (stereo not given)	none (no result: IL1B secr inh, D3 antag)
O=C(Nc1ccc(Oc2ccccc2)cc1)c1csc([C@@H]2O[C@H](CO)[C@H](O)[C@H](O)[C@H]2O)n1	D3 antag -92.4
C=CCSc1nnc(CCc2ccccc2)n1N	none
CC(CNC(=O)C1CCN(C(=O)c2cc3sccc3n2C)CC1)c1ccccc1 (stereo not given)	TDP1 cell CPT inconclusive, TDP1 cell noCPT inconclusive (no result: IL1B secr inh, D3 antag)
Cc1ccc(S(=O)(=O)Oc2ccc(/C=N/NC(=O)c3nn(C)cc3[N+](=O)[O-])cc2)cc1	TDP1 cell noCPT inconclusive

Screens: PubChem, National Center for Advancing Translational Sciences (NCATS)
